Consider 31 compounds from PubChem BioAssay (NCI).

Molecules are shown by their SMILES. The panel holds about 83,000 compounds, 20% with a hit somewhere; the sample as a whole holds those more often.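 Activity criterion: percent growth below 10, measured after cells in 96-well plates were exposed to a single compound concentration for 48 hours.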 A number with no mark means an inactive call. The source made the active and inactive calls.

Holding throughout (test): NCI-60 one-dose screen, 48 h (100 = growth as untreated, 0 = no growth, -100 = all killed)
What all share (conditions): 10 µM unless noted

Assay [1] has as its system T-47D breast.
Assay [2] has as its system BT-549 breast.
Assay [3] deals with MDA-MB-435 melanoma.
Assay [4] deals with SW-620 colon.
In assay [5] the test system is MCF7 breast.
Assay [6] deals with HCT-116 colon.
Assay [7] relates to HCC-2998 colon.
Assay [8] deals with KM12 colon.

Consider `Cc1cc(NCc2cc(Nc3ccnc4cc(Cl)ccc34)ccc2F)nc(N2CCCC2)n1`, for which the growth in assay [1] is -59.7% (active); in assay [2] it was 58.1%; in assay [3] it was -94.7% (active); in assay [4] it was -1.87% (active); in assay [5], -14.1% (active); in assay [6], -53.5% (active). Moreover, the values for the growth in assay [7] and in assay [8] were -67.9% (active) and 12%, respectively.

As for `C=C(C)[C@@H]1CC[C@]2(C)[C@H](CC=C3[C@@H]4CC(C)(C)CC[C@]4(C(N)=O)CC[C@]32C)[C@@]1(C)CCC#N`, the growth in assay [1] was 10.4%; in assay [2], 17.7%; in assay [3], 17.7%; in assay [4], 22.1%; in assay [5] it was 6.71% (active); in assay [6], 9.92% (active). Moreover, the growth is 44.7% in assay [7] and 20.7% in assay [8].

For the compound `NC(=N\N=C/c1cccc([N+](=O)[O-])c1)/C(N)=N\N=C/c1cccc([N+](=O)[O-])c1`, the growth was 4.8% (active) in assay [1]; -14.9% (active) in assay [2]; 73.2% in assay [3]; 38.9% in assay [4]; 12.9% in assay [5]; 37.4% in assay [6]. Besides, the results for the growth in assay [7] and in assay [8] were 102% and 54.2%, respectively.

For the compound `CCOc1ccccc1-c1cc(-c2cccs2)c(C#N)c(=O)[nH]1`, the growth was 26.7% in assay [1]; 85.6% in assay [2]; 31.2% in assay [3]; 80.9% in assay [4]; 37.1% in assay [5]; 92.3% in assay [6]. Moreover, the growth in assay [7] is 92.2%; in assay [8], 83.9%.

For the compound `CC(=O)OC[C@H]1OC(Sc2sc(C(=O)c3ccc(Br)cc3)c(N)c2-c2nc3ccccc3s2)[C@H](OC(C)=O)[C@@H](OC(C)=O)[C@@H]1OC(C)=O` (stereo partly drawn), the growth in assay [1] is 73.7%; in assay [2] it was 80.7%; in assay [3], 80.7%; in assay [4] it was 54%; in assay [5], 62.7%; in assay [6] it was 18.7%. Moreover, the growth in assay [7] was 75.9%; in assay [8], 78.3%.

In the case of `Clc1cc(Cl)cc(Nc2ccc3cc(OCCCN4CCOCC4)ccc3n2)c1`, the growth in assay [1] is 32%; in assay [2] it was 88.5%; in assay [3], 34.1%; in assay [4], -8.79% (active); in assay [5] it was 8.56% (active); in assay [6], 19.8%. Also, the growth in assay [7] is -17.6% (active); in assay [8], 8.59% (active).

Turning to `CC(C)CC(NC(=O)CN(Cc1ccccc1)S(C)(=O)=O)C(=O)O` (stereo not drawn), the growth in assay [1] is 82%; in assay [2], 118%; in assay [3] it was 94.2%; in assay [4], 108%; in assay [5], 90.5%; in assay [6], 100%. Moreover, the growth is 95% in assay [7] and 98.6% in assay [8].

For `COc1ccc(N=Nc2ccc(O)c(=O)cc2)cc1`, the growth in assay [1] was -0.237% (active); in assay [2], 22%; in assay [3] it was 25.1%; in assay [4], 21.7%; in assay [5] it was 5.65% (active); in assay [6], 24.7%. Also, the results for the growth in assay [7] and in assay [8] were 36.2% and 18.2%, respectively.

As to `CCOC(=O)c1c2ncccc2n2c(=O)n(-c3ccccc3C)nnc12`, the growth in assay [1] was 89.9%; in assay [2] it was 104%; in assay [3], 116%; in assay [4], 117%; in assay [5] it was 77.5%; in assay [6], 92.6%. For the same compound, the growth was 106% in assay [7] and 119% in assay [8].

For `CCCc1cc2c(=O)c(C(=O)OC)c[nH]c2cc1N(CC)CC`, the growth in assay [1] was 94.4%; in assay [2], 93.5%; in assay [3] it was 109%; in assay [4], 114%; in assay [5], 80.2%; in assay [6], 96.3%. Also, the growth in assay [7] was 104%; in assay [8], 105%.

As for `COc1cccc(-c2nc3sccn3c2/C=C/C(=O)c2ccc(C(F)(F)F)cc2)c1`, the growth is 64.1% in assay [1]; 87.3% in assay [2]; 73.3% in assay [3]; 66.3% in assay [4]; 65% in assay [5]; 48.4% in assay [6]. Further, the growth was 102% in assay [7] and 73.1% in assay [8].

Regarding `CNC(=O)c1cc(Oc2cccc3nc(Nc4ccc(F)c(Cl)c4)ccc23)ccn1`, the growth was 66% in assay [1]; 62.9% in assay [2]; 60.5% in assay [3]; 20.3% in assay [4]; 35.1% in assay [5]; 17.6% in assay [6]. The values for the growth in assay [7] and in assay [8] were 101% and 63.5%, respectively.

For `COc1cc2ncn3c(=O)c4c5c(sc4nc3c2cc1OC)CCCC5`, the growth in assay [1] is 100%; in assay [2], 99.9%; in assay [3], 92.5%; in assay [4], 90.1%; in assay [5], 91.4%; in assay [6], 95.5%. Besides, the growth in assay [7] was 102%; in assay [8], 97.4%.

In the case of `O=C(c1ccccc1)c1c(/C=C/c2ccccc2)nc2ccccc2c1/C=C/c1ccc(Br)cc1`, the growth in assay [1] is 95.4%; in assay [2], 111%; in assay [3], 99.7%; in assay [4], 98.3%; in assay [5], 82.7%; in assay [6] it was 87.8%. Besides, the growth in assay [7] is 115%; in assay [8] it was 98.7%.

`O=C(COc1ccc(/C=C2\Oc3ccccc3C2=O)cc1)Nc1nc2ccccc2s1`: the growth in assay [1] was 91.4%; in assay [2] it was 46.2%; in assay [3] it was 65%; in assay [4], 96.3%; in assay [5], 120%; in assay [6], 87.3%. The growth in assay [7] is 107%; in assay [8], -28.7% (active).

As to `CCCCN(CCCC)CC(C)(C)C(O)c1ccc(OC)c2ccccc12` (stereo not drawn), the growth in assay [1] was 52.9%; in assay [2], 57.1%; in assay [3], 59.3%; in assay [4] it was 33.4%; in assay [5], 45.5%; in assay [6], 3.51% (active). For the same compound, the growth in assay [7] is 51.9%; in assay [8], 45.1%.

As for `Cc1c(Cl)cc(-n2c(=O)c3ccccc3c3ccccc3c2=O)cc1Cl`, the growth in assay [1] is 93.9%; in assay [2], 89.8%; in assay [3] it was 104%; in assay [4] it was 109%; in assay [5] it was 98%; in assay [6], 101%. Further, the growth in assay [7] is 95.5%; in assay [8], 111%.

Turning to `COc1cc(C2CC(=O)Nc3c2c(C)nn3-c2nc3ccccc3[nH]2)c(OC)c(OC)c1OC` (stereo not drawn), the growth in assay [1] was 40.8%; in assay [2], 52.7%; in assay [3], -36.4% (active); in assay [4], 26.7%; in assay [5] it was 25.4%; in assay [6], 23.5%. The growth was 95.2% in assay [7] and 35.1% in assay [8].

Consider `c1ccc(Nc2nc(-c3ccccn3)cs2)nc1`, for which the growth in assay [1] is 26.4%; in assay [2] it was 43.9%; in assay [3] it was 30.9%; in assay [4] it was 30.2%; in assay [5], 14.7%; in assay [6] it was 10.3%. Moreover, the growth in assay [7] was 38.3%; in assay [8], 29%.

As for `COc1cc(OC)cc(C2CC(=O)Nc3c2c(C)nn3-c2nc3ccccc3[nH]2)c1` (stereo not drawn), the growth in assay [1] was 12.6%; in assay [2], 39.1%; in assay [3], 9.66% (active); in assay [4], 24%; in assay [5], 7.95% (active); in assay [6], 0.333% (active). Also, the growth in assay [7] is 69.1%; in assay [8] it was 30.5%.

As to `O=C1C=C[C@]2(C[C@@H](c3cccc(C(F)(F)F)c3)O[C@@H](c3cccc(C(F)(F)F)c3)O2)O1`, the growth in assay [1] is -49.6% (active); in assay [2], -52.4% (active); in assay [3], -74.7% (active); in assay [4], -48.1% (active); in assay [5], -7.92% (active); in assay [6], -70.6% (active). In addition, the growth in assay [7] is 18%; in assay [8] it was 6.02% (active).

For `Cc1ccc(CCC(=O)Nc2ncc(Cc3cc(Cl)ccc3Cl)s2)o1`, the growth was 54.3% in assay [1]; 3.48% (active) in assay [2]; -36.8% (active) in assay [3]; 20.8% in assay [4]; 13% in assay [5]; 9.11% (active) in assay [6]. Moreover, the growth in assay [7] was 8.63% (active); in assay [8], 14.9%.

For `CCN(CC)CCCCCCNc1cc(OC)c(Cl)c2cccnc12`, the growth in assay [1] is 81.4%; in assay [2], 93.5%; in assay [3], 14.7%; in assay [4], 81.2%; in assay [5], 66.7%; in assay [6], 70.8%. Moreover, the growth in assay [7] was 82.1%; in assay [8], 76.9%.

For `CN(C)c1ccc(-c2cc(-c3ccc(Nc4nc(Nc5ccc(Cl)cc5)nc(Nc5ccc(Cl)cc5)n4)cc3)no2)cc1`, the growth in assay [1] was -4.43% (active); in assay [2], 58.2%; in assay [3], 9.44% (active); in assay [4], 53.6%; in assay [5], 13.4%; in assay [6], 31.3%. The growth was -5.58% (active) in assay [7] and 28.5% in assay [8].

Take `COc1cc(N=Nc2cc(Cc3ccc(N(C)C)cc3)c(N)cc2N(C)C)c2ncccc2c1`: the growth in assay [1] was -12.1% (active); in assay [2] it was 29.6%; in assay [3] it was 18.7%; in assay [4], -33.7% (active); in assay [5], -1.6% (active); in assay [6] it was -23.7% (active). In addition, the growth in assay [7] was 26.1%; in assay [8] it was -11.4% (active).

`CCN(CC)Cc1cccc(C(=O)OC)c1`: the growth is 88.3% in assay [1]; 93.1% in assay [2]; 101% in assay [3]; 101% in assay [4]; 90.9% in assay [5]; 89.9% in assay [6]. Besides, the growth in assay [7] and in assay [8] was 102% throughout.

For `N#Cc1c(N)nn(C(=O)c2ccc(NC(=O)c3ccccn3)cc2)c1-c1ccc(Cl)cc1`, the growth was -16.7% (active) in assay [1]; 15.5% in assay [2]; 33.9% in assay [3]; 13.9% in assay [4]; 36.4% in assay [5]; 12.4% in assay [6]. The growth in assay [7] was 14.9%; in assay [8] it was -26.3% (active).

Regarding `O=C(N=c1oc2ccccc2cc1-c1cc2ccccc2[nH]1)c1ccc(Cl)cc1`, the growth in assay [1] was 47.5%; in assay [2], 76%; in assay [3], 96.4%; in assay [4], 25.1%; in assay [5], 30.4%; in assay [6], 20%. The growth was 81.9% in assay [7] and 29.1% in assay [8].

As for `O=C(N/N=C/C=C/c1ccc([N+](=O)[O-])o1)c1cc2ccccc2cc1O`, the growth in assay [1] is -65.5% (active); in assay [2], -9.91% (active); in assay [3] it was -24.2% (active); in assay [4], -75.6% (active); in assay [5], -61.3% (active); in assay [6], -92.8% (active). In addition, the growth in assay [7] is -100% (active); in assay [8] it was -67.3% (active).

As to `O=C(Nc1cccc(C(F)(F)F)c1)Nc1cccc(C(F)(F)F)c1`, the growth was -4.96% (active) in assay [1]; 0.669% (active) in assay [2]; 9.11% (active) in assay [3]; 15.2% in assay [4]; 5.26% (active) in assay [5]; -10.8% (active) in assay [6]. The growth was 11.8% in assay [7] and 4.98% (active) in assay [8].

On to `O=c1c2c3c(sc2nc(N/N=C/c2ccc(Br)cc2)n1Cc1ccccc1)CCCC3`, for which the growth was 87.5% in assay [1]; 93.6% in assay [2]; 83.4% in assay [3]; 83.8% in assay [4]; 58.3% in assay [5]; 67.4% in assay [6]. The growth in assay [7] is 37.3%; in assay [8], 81.9%.
